# Test results from ChEMBL document CHEMBL5308504, “Tm Shift (DSF) assay results for EUbOPEN Chemogenomics Library” (2023).
# Assays:
# Details in all cases: Compound concentration 20.0 uM, Protein concentration 2.0 uM, Result type QC Liability
# [1] = biological target: Tyrosine-protein kinase ABL1 (Homo sapiens) (UniProt P00519)
# [2] = biological target: Cyclin-dependent kinase 2 (Homo sapiens) (UniProt P24941)
# [3] = biological target: Casein kinase I isoform delta (Homo sapiens) (UniProt P48730)
# Casein kinase I isoform delta (Homo sapiens), sequence (P48730 whole entry, looked up, canonical isoform): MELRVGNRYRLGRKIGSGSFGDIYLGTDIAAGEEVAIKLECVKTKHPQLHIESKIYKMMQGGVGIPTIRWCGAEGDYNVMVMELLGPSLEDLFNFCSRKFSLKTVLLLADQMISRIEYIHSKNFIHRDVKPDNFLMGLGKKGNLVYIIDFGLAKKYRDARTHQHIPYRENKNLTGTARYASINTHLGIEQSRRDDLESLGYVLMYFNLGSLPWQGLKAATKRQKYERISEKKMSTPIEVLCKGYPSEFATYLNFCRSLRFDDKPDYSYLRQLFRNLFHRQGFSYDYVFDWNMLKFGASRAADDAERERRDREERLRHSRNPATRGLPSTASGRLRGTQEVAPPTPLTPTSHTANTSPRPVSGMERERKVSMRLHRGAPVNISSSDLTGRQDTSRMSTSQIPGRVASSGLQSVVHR
# [4] = biological target: Glycogen synthase kinase-3 beta (Homo sapiens) (UniProt P49841)
# Glycogen synthase kinase-3 beta (Homo sapiens), sequence (P49841 whole entry, looked up): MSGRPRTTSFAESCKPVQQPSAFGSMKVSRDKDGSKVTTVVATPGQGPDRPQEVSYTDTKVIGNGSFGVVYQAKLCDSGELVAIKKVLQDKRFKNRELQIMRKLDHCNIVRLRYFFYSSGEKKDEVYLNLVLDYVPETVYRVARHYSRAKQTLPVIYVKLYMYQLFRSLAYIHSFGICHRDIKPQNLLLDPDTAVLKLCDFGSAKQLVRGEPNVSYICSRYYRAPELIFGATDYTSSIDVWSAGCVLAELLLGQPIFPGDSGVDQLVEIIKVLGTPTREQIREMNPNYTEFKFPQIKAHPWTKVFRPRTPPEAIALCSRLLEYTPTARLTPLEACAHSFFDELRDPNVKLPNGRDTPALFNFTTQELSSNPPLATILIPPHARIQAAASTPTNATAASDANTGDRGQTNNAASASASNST
# [5] = biological target: Mitogen-activated protein kinase 1 (Homo sapiens) (UniProt P28482)
# Mitogen-activated protein kinase 1 (Homo sapiens), sequence (P28482 whole entry): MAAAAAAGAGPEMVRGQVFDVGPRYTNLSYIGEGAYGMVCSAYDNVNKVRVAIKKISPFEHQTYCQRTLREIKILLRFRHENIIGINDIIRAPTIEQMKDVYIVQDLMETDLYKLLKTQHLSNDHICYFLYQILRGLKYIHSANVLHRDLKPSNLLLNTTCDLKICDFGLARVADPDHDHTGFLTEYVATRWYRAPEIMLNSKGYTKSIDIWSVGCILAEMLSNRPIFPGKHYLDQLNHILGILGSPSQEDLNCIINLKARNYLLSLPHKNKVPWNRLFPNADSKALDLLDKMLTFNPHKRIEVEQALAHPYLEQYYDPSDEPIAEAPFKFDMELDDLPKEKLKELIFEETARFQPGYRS
# [6] = biological target: T1, Aurora kinase A (Homo sapiens) (UniProt O14965)
# T1 sequence (whole entry): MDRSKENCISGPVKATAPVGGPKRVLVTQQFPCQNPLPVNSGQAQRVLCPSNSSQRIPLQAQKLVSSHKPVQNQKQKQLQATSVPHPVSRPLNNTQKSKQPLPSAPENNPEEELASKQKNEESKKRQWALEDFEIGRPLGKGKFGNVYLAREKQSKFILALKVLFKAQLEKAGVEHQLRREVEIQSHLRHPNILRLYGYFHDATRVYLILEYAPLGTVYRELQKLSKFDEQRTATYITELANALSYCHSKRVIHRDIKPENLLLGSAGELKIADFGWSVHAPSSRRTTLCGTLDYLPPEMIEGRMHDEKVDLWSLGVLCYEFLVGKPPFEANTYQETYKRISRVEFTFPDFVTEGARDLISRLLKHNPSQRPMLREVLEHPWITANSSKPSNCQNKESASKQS
# Tyrosine-protein kinase ABL1 (Homo sapiens), sequence (P00519 whole entry): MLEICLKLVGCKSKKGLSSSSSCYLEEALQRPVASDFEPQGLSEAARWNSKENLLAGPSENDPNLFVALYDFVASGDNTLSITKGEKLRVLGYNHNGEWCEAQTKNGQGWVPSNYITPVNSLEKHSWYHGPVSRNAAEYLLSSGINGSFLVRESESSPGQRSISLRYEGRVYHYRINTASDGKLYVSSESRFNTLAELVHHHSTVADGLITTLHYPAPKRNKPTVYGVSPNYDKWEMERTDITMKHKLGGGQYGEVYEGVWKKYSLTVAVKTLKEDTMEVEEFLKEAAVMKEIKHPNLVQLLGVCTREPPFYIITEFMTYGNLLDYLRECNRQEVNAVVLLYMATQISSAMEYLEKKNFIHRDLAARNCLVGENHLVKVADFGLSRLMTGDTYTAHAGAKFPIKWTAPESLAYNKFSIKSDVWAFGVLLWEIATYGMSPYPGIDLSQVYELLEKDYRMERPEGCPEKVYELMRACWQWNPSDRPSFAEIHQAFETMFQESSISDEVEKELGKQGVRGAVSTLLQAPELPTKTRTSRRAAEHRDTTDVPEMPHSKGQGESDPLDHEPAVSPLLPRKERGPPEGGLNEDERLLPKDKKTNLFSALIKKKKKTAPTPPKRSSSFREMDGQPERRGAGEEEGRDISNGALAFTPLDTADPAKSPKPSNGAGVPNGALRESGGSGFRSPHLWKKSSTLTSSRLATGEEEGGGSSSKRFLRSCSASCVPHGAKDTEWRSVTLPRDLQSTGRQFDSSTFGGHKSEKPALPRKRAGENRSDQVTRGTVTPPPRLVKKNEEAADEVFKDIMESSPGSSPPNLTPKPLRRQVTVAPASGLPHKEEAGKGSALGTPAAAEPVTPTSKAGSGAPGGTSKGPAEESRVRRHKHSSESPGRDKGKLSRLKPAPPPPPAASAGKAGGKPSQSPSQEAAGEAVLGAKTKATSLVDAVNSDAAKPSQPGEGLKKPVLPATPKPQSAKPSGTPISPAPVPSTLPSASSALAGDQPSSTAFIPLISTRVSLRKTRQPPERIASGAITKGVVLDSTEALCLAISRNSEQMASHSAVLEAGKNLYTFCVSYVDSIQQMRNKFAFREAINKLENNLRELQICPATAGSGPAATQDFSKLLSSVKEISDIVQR
Compound,ΔTm [1] [°C],ΔTm [2] [°C],ΔTm [3] [°C],ΔTm [4] [°C],ΔTm [5] [°C],ΔTm [6] [°C]
CCn1c(CNC(=O)c2nc(Cl)cnc2N)[n+](CC)c2ccc(C(=O)N(C)CCN(C)C)cc21,0.14,0.44,0.35,-0.7,0.33,-0.18
N#Cc1cccc(-c2c[nH]c3ncnc(N4CCOCC4)c23)c1,1.39,1.88,0.56,4.32,0.64,4.35
CC(C)(O)c1coc(S(=O)(=O)NC(=O)Nc2c3c(cc4c2CCC4)CCC3)c1,0.65,1.24,0.37,0.29,0.43,0.25
O=C(Cc1ccccc1[N+](=O)[O-])Nc1ccc(-c2ccc(C(O)(C(F)(F)F)C(F)(F)F)cc2F)cc1,0.67,2.11,-0.86,-0.71,-0.87,-1.59
C[C@H](NC(=O)c1cc(Cl)ccc1Oc1ccc(F)cc1)c1ccc(C(=O)O)cc1,-0.11,0.27,-2.45,0.51,0.18,-0.14
Cc1nn(-c2ccccc2)c(Nc2ccccc2C(=O)O)c1-c1cc2nccnc2c(F)c1F,-0.68,0.56,0.22,1,0.47,0.69
Nc1nc(-c2nn(Cc3ccccc3F)c3ncccc23)ncc1C1CC1,0.84,0.56,0.44,-0.21,0.15,0.14
Cc1nn(-c2nc3ccc(Cl)c(Cl)c3[nH]2)c(O)c1C1OC(=O)c2ccccc21 (stereo not given),-0.04,2.69,-0.14,0.53,0.2,0.71
CC[C@@H](Nc1c(C#N)c(-c2ccc(-c3cccc(C)c3F)cc2)nc2cnccc12)C(=O)O,1.07,-0.82,-0.63,0.06,-0.07,5.1
O=C(O)CCCN1CCC[C@H]1COc1ccc(Oc2ccc(Cl)cc2)cc1,0.14,0.25,-0.11,-0.15,-0.08,-0.43
CCN(CC)C/C=C/C(=O)Nc1cc2c(Nc3ccc(F)c(Cl)c3)ncnc2cc1OCC1CC1,7.73,-0.55,0.34,-0.95,-0.24,1.29
CN(C)C(=O)Cn1cc(-c2ccc(-c3nnc4ccccn34)cc2)cn1,-0.4,0.44,0.44,-0.7,0.27,-0.04
C[C@H](CCOc1cccc(CC(=O)O)c1)N(Cc1cccc(C(F)(F)F)c1Cl)CC(c1ccccc1)c1ccccc1,0.51,1.5,0.57,-1.07,0.41,-2.31
COc1cc(N(C)c2ccnc3ccc(C(F)(F)F)cc23)cc(OC)c1OC,0.48,-0.12,1.1,-0.36,0.28,-0.2
COc1ccc(S(=O)(=O)N2CCOCC2)cc1Nc1ccc2c(n1)N(C1CCN(C)CC1)[C@H](C)C(=O)N2C,-0.01,0.43,0.44,0.08,0.18,0
Cn1ncc(NC(=O)c2nc(-c3c(F)cccc3F)sc2N)c1N1CC[C@@H](N)[C@H](F)CC1,0.6,1.59,0.57,12.4,0.32,0.87
Fc1ccc(-c2c3cccc(C(F)(F)F)c3nn2Cc2ccc(F)cc2Cl)cc1,0.02,0.18,0.79,-1.83,0.06,-1.66
CS(=O)(=O)c1cc(C2(NC(=O)c3cncc4c3cnn4-c3ccc(F)cc3)CC2)ccn1,0.11,0.77,0.73,-0.04,-0.47,0.05
Cc1nc2cccnc2n2c(-c3cc([C@@]4(O)CCCOC4)ccc3Cl)nnc12,-0.53,0.88,0.26,-0.63,0,-0.06
CCc1nc(C2CCC2)n2nc(-c3ccccc3)[nH]c(=O)c12,0.18,1.98,0.4,1.45,0.11,1.13
CN1C(=O)Cc2ccc(-c3ccc(C[C@@H](C#N)NC(=O)[C@H]4N[C@@H]5CC[C@H]4C5)c(F)c3)cc21,0.24,0.52,0.41,0.41,0.5,0.8
CC[C@H](NC(=O)[C@H](C)NC)C(=O)N1C[C@@H](O)C[C@H]1Cc1c(-c2[nH]c3cc(F)ccc3c2C[C@@H]2C[C@H](O)CN2C(=O)[C@H](CC)NC(=O)[C@H](C)NC)[nH]c2cc(F)ccc12,0.09,0.28,1.26,-0.88,0.38,-1.51
CCOc1ccc(S(=O)(=O)Nc2ccc(Cl)cc2C#Cc2cnc(C(=O)O)cc2OC)c2ncccc12,-0.94,-1.65,-1.46,-1.14,-0.06,-2.25
CC(=O)N1CCC(c2ccc(C(=O)NC3=NCCN3)cc2C(F)(F)F)CC1,0.33,0.15,0.3,-0.03,0.1,-0.15
Nc1ncc2c(n1)-c1c([nH]c3ccc(C4CC4)cc13)CCCC2,0.19,-0.43,-0.06,2.09,0.41,-0.12
